Laboratory results reported in PubChem BioAssay (Tox21).
Values without a mark were called inactive. Records with an inconclusive call do not appear. Activity calls are given as the source filed them. Calls come from the whole dose curve.

Each compound was assayed against 5-hydroxytryptamine receptor 2A (Homo sapiens) (UniProt P28223) (assay: 5-hydroxytryptamine receptor 2A (HTR2A) small molecule agonists, cell-based qHTS assay (AID 1963587; note: nearly all actives have a fitted effect of over 30% in size; note: potency is the fitted concentration of half-maximal effect)). Conditions: HTR2A-CHO cells, calcium flux fluorescence, agonist mode; series mostly up to 76.8 µM; activation: at the top concentration.
Sequence of 5-hydroxytryptamine receptor 2A (Homo sapiens) (P28223 whole entry, looked up): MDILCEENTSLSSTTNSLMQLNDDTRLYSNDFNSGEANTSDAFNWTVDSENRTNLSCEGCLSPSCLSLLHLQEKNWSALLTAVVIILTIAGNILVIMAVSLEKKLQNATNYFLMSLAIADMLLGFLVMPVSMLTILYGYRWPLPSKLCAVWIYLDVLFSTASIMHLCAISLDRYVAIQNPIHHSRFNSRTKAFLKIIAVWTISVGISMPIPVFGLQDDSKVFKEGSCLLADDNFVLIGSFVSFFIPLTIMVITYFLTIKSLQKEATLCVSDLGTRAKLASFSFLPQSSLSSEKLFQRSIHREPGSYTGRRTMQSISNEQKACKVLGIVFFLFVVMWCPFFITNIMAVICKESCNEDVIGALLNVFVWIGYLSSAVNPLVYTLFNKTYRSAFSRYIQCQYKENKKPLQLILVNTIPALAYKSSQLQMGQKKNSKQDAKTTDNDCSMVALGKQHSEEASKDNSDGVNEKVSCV
Method in brief: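 HTR2A-CHO cells, plated 18 h at 37 C/5% CO2, dye-loaded 1 h at 37 C; compounds in DMSO added by pin tool (agonist mode). Intracellular calcium flux read as kinetic fluorescence on FDSS over 2 min at 1 s intervals.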
% is set by controls: 0 for no effect and ±100 for the full control effect.

SMILES	activation	Potency
O=C(O)c1cc(C(=O)O)c(C(=O)O)cc1C(=O)O	-0.828%	–
O=S(=O)(O)c1ccc(N=Nc2c(O)ccc3ccccc23)cc1	-2.73%	–
COS(=O)(=O)C(F)(F)F	2.96%	–
O=C(NS(=O)(=O)/C=C/c1ccccc1)c1ccc(F)cc1Cl	-9.89%	–
CC(C)NCCCC1(C(N)=O)c2ccccc2-c2ccccc21	0.488% [at 35.6 µM]	–
CC/C=C\CCOC(=O)c1ccccc1O	-1.1%	–
CCCCCCCCCCCCCCNCCO	–	23.9 µM (active)
O=C1OC(O)C(C(Cl)Cl)=C1Cl (centres undefined)	6.7%	–
CC1(C)CC(OC(=O)CCCCCCCCC(=O)OC2CC(C)(C)NC(C)(C)C2)CC(C)(C)N1	2.3% [at 15.9 µM]	–
C=CC(=O)OCCOCCOC(=O)C=C	-0.641%	–
FC(F)(F)C(F)(F)C(F)(F)C(F)(F)C(F)(F)C(F)(F)C(F)(F)C(F)(F)Br	1.82% [at 35.6 µM]	–
C=CC(=O)OCCOCC(CC)(COCCOC(=O)C=C)COCCOC(=O)C=C	2.2%	–
CCCCCCCCCCCCCCBr	6.77%	–
Cc1ccc2c(c1)c1c3n2CCNC3CCC1 (centres undefined)	–	9.52 µM (active)
O=C(O)CCCC[P+](c1ccccc1)(c1ccccc1)c1ccccc1	1.33% [at 35.6 µM]	–
CC(C)C1OCCN1CCOC(=O)NCCCCCCNC(=O)OCCN1CCOC1C(C)C (centres undefined)	2.83%	–
CCCCCCCCSCc1cc(C)c(O)c(CSCCCCCCCC)c1	5.42%	–
O=C(c1ccc(O)cc1)c1ccc(Cl)cc1	0.221%	–
CC(=O)Oc1cc(C(C)C)c(OCCN(C)C)cc1C	4.24% [at 35.6 µM]	–
Oc1cccc2[nH]ccc12	8.39% [at 35.6 µM]	–
C/C=C\C/C=C/CCCCCCCCOC(C)=O	-1.23%	–
CC(C)OCC1CO1 (centres undefined)	7.64%	–
CCOC(=O)N1CCC(Nc2ccc(Cl)cc2N)CC1	18.3% [at 35.6 µM]	–
CC(C)(O)c1ccc(CNC(=O)c2cccnc2Oc2ccc(F)cc2)cc1	-0.137%	–
O=C(CCCl)NCc1ccccc1	0.89% [at 35.6 µM]	–
CCCC(=O)c1cc(O)c(O)cc1O	–	0.436 µM (active)
O=C(CCOCCOCCOCCOCCC(=O)Nc1c(I)cc(I)c(C(=O)O)c1I)Nc1c(I)cc(I)c(C(=O)O)c1I	-5.38% [at 35.6 µM]	–
CC(C)C(=O)Nc1cccc(C(F)(F)F)c1	-15% [at 35.6 µM]	–
Clc1ccnc(Cl)n1	1.71%	–

The compounds below were run against Muscarinic acetylcholine receptor M1 (Homo sapiens) (UniProt P11229) (assay: Cholinergic receptor muscarinic 1 (CHRM1) small molecule antagonists, cell-based qHTS assay (AID 1963588; note: nearly all actives have a fitted effect of over 40% in size)). Conditions: CHRM1-CHO antagonist mode, calcium flux fluorescence; series mostly up to 61.5 µM; activity, negative = inhibition: at the top concentration.
Sequence of Muscarinic acetylcholine receptor M1 (Homo sapiens) (P11229 whole entry, looked up): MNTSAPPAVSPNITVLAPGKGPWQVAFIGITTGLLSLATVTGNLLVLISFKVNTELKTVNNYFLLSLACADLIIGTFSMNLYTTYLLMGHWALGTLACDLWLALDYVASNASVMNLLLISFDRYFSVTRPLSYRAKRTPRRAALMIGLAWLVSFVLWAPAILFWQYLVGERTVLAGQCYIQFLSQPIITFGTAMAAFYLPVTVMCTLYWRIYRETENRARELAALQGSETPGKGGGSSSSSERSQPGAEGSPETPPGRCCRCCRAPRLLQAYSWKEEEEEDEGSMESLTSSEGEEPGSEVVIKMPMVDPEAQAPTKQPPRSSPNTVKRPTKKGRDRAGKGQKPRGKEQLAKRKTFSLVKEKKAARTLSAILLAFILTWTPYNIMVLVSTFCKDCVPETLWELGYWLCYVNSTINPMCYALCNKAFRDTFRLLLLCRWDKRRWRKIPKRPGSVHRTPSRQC
Method in brief: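 CHRM1-CHO calcium-flux assay, antagonist mode. Cells were seeded 18 h, dye-loaded 1 h at 37 C and given compound for 5 min at RT, then acetylcholine was added at 50nM. FDSS fluorescence was read 3 min; 15 concentrations, three runs.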

SMILES	activity, negative = inhibition
O=C(O)c1cc(C(=O)O)c(C(=O)O)cc1C(=O)O	12.7%
O=S(=O)(O)c1ccc(N=Nc2c(O)ccc3ccccc23)cc1	-9.85%
O=C(NS(=O)(=O)/C=C/c1ccccc1)c1ccc(F)cc1Cl	13.4%
Nc1c(N=Nc2ccc(-c3ccc(N=Nc4cc(S(=O)(=O)O)c5ccccc5c4N)cc3)cc2)cc(S(=O)(=O)O)c2ccccc12	2.9%
CCCCCc1ccc(N)cc1	-19.6%
CC/C=C\CCOC(=O)c1ccccc1O	0.921%
CCCCCCCCCCCCCCNCCO	-4.34% [at 28.3 µM]
O=C1OC(O)C(C(Cl)Cl)=C1Cl (centres undefined)	11.1%
CC1(C)CC(OC(=O)CCCCCCCCC(=O)OC2CC(C)(C)NC(C)(C)C2)CC(C)(C)N1	30.1% [at 12.6 µM]
C=CC(=O)OCCOCCOC(=O)C=C	-5.45%
FC(F)(F)C(F)(F)C(F)(F)C(F)(F)C(F)(F)C(F)(F)C(F)(F)C(F)(F)Br	-1.69% [at 28.3 µM]
C=CC(=O)OCCOCC(CC)(COCCOC(=O)C=C)COCCOC(=O)C=C	9.66%
CCCCCCCCCCCCCCBr	-6.23%
Cc1ccc2c(c1)c1c3n2CCNC3CCC1 (centres undefined)	29.1% [at 28.3 µM]
O=C(O)CCCC[P+](c1ccccc1)(c1ccccc1)c1ccccc1	3.79% [at 28.3 µM]
CC(C)C1OCCN1CCOC(=O)NCCCCCCNC(=O)OCCN1CCOC1C(C)C (centres undefined)	-28.1%
CCCCCCCCSCc1cc(C)c(O)c(CSCCCCCCCC)c1	-12.5%
CC(=O)Oc1cc(C(C)C)c(OCCN(C)C)cc1C	2.72% [at 28.3 µM]
CN(C)CCCOC1(Cc2ccccc2)CCCCCC1	-19% [at 28.3 µM]
Oc1cccc2[nH]ccc12	17% [at 28.3 µM]
C/C=C\C/C=C/CCCCCCCCOC(C)=O	0.0598%
CC(C)OCC1CO1 (centres undefined)	-3.22%
CCOC(=O)N1CCC(Nc2ccc(Cl)cc2N)CC1	-32.2% [at 28.3 µM]
CC(C)(O)c1ccc(CNC(=O)c2cccnc2Oc2ccc(F)cc2)cc1	-39.8%
O=C(CCCl)NCc1ccccc1	-1.6% [at 28.3 µM]
CCCC(=O)c1cc(O)c(O)cc1O	4.94%
CCN1CCCC1CNC(=O)c1cc(S(=O)(=O)CC)c(N)cc1OC (centres undefined)	10.6% [at 28.3 µM]
O=C(CCOCCOCCOCCOCCC(=O)Nc1c(I)cc(I)c(C(=O)O)c1I)Nc1c(I)cc(I)c(C(=O)O)c1I	5.18% [at 28.3 µM]
CC(C)C(=O)Nc1cccc(C(F)(F)F)c1	-7.16% [at 28.3 µM]
Clc1ccnc(Cl)n1	18.7%

These compounds were tested against Muscarinic acetylcholine receptor M1 (Homo sapiens) (UniProt P11229) (assay: Cholinergic receptor muscarinic 1 (CHRM1) small molecule agonists, cell-based qHTS assay (AID 1963589; note: nearly all actives have a fitted effect of over 35% in size)). Conditions: CHRM1-CHO cells, agonist mode, calcium flux fluorescence; series mostly up to 76.8 µM; activation: at the top concentration.
Method in brief: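 Human M1 in stable CHO line; 18 h plating, 1 h dye load 37 C; cpd added (agonist mode); Ca2+ fluorescence kinetic read, 1 s intervals; 15 conc, 3 runs.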

SMILES	activation
O=C(O)c1cc(C(=O)O)c(C(=O)O)cc1C(=O)O	0.423%
O=S(=O)(O)c1ccc(N=Nc2c(O)ccc3ccccc23)cc1	-0.656%
COS(=O)(=O)C(F)(F)F	-0.103%
O=C(NS(=O)(=O)/C=C/c1ccccc1)c1ccc(F)cc1Cl	0.287%
Nc1c(N=Nc2ccc(-c3ccc(N=Nc4cc(S(=O)(=O)O)c5ccccc5c4N)cc3)cc2)cc(S(=O)(=O)O)c2ccccc12	13.5%
CC(C)NCCCC1(C(N)=O)c2ccccc2-c2ccccc21	-0.192% [at 35.3 µM]
CCCCCc1ccc(N)cc1	-0.461%
CC/C=C\CCOC(=O)c1ccccc1O	-2.39%
CCCCCCCCCCCCCCNCCO	0.643% [at 35.3 µM]
O=C1OC(O)C(C(Cl)Cl)=C1Cl (centres undefined)	0.737%
CC1(C)CC(OC(=O)CCCCCCCCC(=O)OC2CC(C)(C)NC(C)(C)C2)CC(C)(C)N1	-1.98% [at 15.8 µM]
C=CC(=O)OCCOCCOC(=O)C=C	0.439%
FC(F)(F)C(F)(F)C(F)(F)C(F)(F)C(F)(F)C(F)(F)C(F)(F)C(F)(F)Br	-0.313% [at 35.3 µM]
C=CC(=O)OCCOCC(CC)(COCCOC(=O)C=C)COCCOC(=O)C=C	-0.147%
CCCCCCCCCCCCCCBr	-0.0159%
Cc1ccc2c(c1)c1c3n2CCNC3CCC1 (centres undefined)	0.292% [at 35.3 µM]
O=C(O)CCCC[P+](c1ccccc1)(c1ccccc1)c1ccccc1	-0.649% [at 35.3 µM]
CC(C)C1OCCN1CCOC(=O)NCCCCCCNC(=O)OCCN1CCOC1C(C)C (centres undefined)	0.888%
O=C(c1ccc(O)cc1)c1ccc(Cl)cc1	3.15%
CC(=O)Oc1cc(C(C)C)c(OCCN(C)C)cc1C	-0.687% [at 35.3 µM]
CN(C)CCCOC1(Cc2ccccc2)CCCCCC1	7.82% [at 35.3 µM]
Oc1cccc2[nH]ccc12	-0.348% [at 35.3 µM]
C/C=C\C/C=C/CCCCCCCCOC(C)=O	0.41%
CC(C)OCC1CO1 (centres undefined)	0.0752%
CCOC(=O)N1CCC(Nc2ccc(Cl)cc2N)CC1	6.87% [at 35.3 µM]
CC(C)(O)c1ccc(CNC(=O)c2cccnc2Oc2ccc(F)cc2)cc1	-0.849%
O=C(CCCl)NCc1ccccc1	-0.0483% [at 35.3 µM]
CCN1CCCC1CNC(=O)c1cc(S(=O)(=O)CC)c(N)cc1OC (centres undefined)	-0.449% [at 35.3 µM]
CC(C)C(=O)Nc1cccc(C(F)(F)F)c1	-0.388% [at 35.3 µM]
Clc1ccnc(Cl)n1	-0.0063%
